# Results as given in PubChem BioAssay (Tox21).
# A number with no mark means an inactive call. Results filed as inconclusive are left out. Where a call stands in place of a potency, no number is given. Activity calls are given as the source filed them. Unless noted, the call rests on the fitted dose curve.
# Legend:
# [1] = Nuclear factor erythroid 2-related factor 2/antioxidant responsive element (Nrf2/ARE) small molecule agonists: qHTS cell viability counter screen in human keratinocytes (AID 1919968; active means well fitted curve in the direction sought with a large enough effect in the repeat runs; an effect the other way counts as inactive or inconclusive; further: nearly all actives have a fitted effect of over 55% in size; further: potency means the concentration at half of the fitted maximal effect)
# Outline: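 Seed 1,500 KeratinoSens cells per well, then incubate 5 h at 37 C/5% CO2. Add compounds in DMSO and incubate 23 h. Add CellTiter-Fluor, wait 1 h and read fluorescence.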
# [2] = Nuclear factor erythroid 2-related factor 2/antioxidant responsive element (Nrf2/ARE) small molecule agonists: luciferase reporter gene qHTS assay in human keratinocytes (AID 1919969); further: nearly all actives have a fitted effect of over 35% in size; further: potency means the concentration at half of the fitted maximal effect
# [3] = biological target: KiSS-1 receptor (Homo sapiens) (UniProt Q969F8); experiment: Human kisspeptin (KISS1R) small molecule agonists, calcium flux assay in KISS1R-HEK293 cells (AID 1920064; active means well fitted curve in the direction sought with a large enough effect in the repeat runs; an effect the other way counts as inactive or inconclusive)
# Chain of KiSS-1 receptor (Homo sapiens) (Q969F8 whole entry, looked up): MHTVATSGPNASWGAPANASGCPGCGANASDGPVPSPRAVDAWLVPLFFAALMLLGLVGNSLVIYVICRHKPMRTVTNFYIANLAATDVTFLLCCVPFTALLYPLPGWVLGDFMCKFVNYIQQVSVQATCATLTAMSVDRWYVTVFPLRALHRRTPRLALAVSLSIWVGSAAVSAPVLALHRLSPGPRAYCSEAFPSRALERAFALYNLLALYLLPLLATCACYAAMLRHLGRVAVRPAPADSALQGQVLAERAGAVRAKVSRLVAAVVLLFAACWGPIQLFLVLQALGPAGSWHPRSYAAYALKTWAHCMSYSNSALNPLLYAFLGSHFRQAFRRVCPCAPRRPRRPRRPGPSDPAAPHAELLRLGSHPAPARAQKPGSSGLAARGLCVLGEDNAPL
# Outline: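 Cells plated and incubated 18 h; dye added, 1 h at 37 C; compounds in DMSO pinned in; signal read at 480/540 nm every second for 3 min. Each compound tested at 15 concentrations in triplicate.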
# [4] = G protein-coupled receptor (GPCR) small molecule agonists, calcium flux assay: HEK293 wild type cell line counter screen (AID 1920065)
# Outline: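 Counter-screen of the Tox21 10K library for non-specific calcium release: dye-loaded cells received compounds in DMSO and were monitored by kinetic fluorescence (480/540 nm, 3 min). Fifteen concentrations, run in triplicate.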
# [5] = p53 small molecule agonists, cell-based qHTS assay with human liver microsomes (AID 1963577); further: potency means the concentration at half of the fitted maximal effect;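 on activation: p53 response element beta-lactamase reporter cells with liver microsomes plus NADPH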
# Outline: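 16 h, 37 C exposure of p53RE-bla cells to compounds with human liver microsomes and NADPH (0.5 mg/mL final each); detection via LiveBLAzer mixture, 2 h dark at room temperature.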
# [6] = p53 small molecule agonists, cell-based qHTS assay with rat liver microsomes (AID 1963578)
# Outline: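 With rat liver microsomes and NADPH present (0.5 mg/mL final each), p53RE-bla cells are treated with compound for 16 h at 37 C. LiveBLAzer detection mixture is then applied for 2 h at room temperature in the dark.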
# [7] = p53 small molecule agonists, cell-based qHTS assay with rat liver microsomes: qHTS cell viability counter screen (AID 1963580); further: nearly all actives have a fitted effect of over 45% in size; further: potency means the concentration at half of the fitted maximal effect
# Outline: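 In HCT-116 cells carrying a p53 response element-bla reporter, compounds were metabolically activated in situ by rat liver microsomes with NADPH over 16 h. Cell ATP content then served as the cytotoxicity measure.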
# [8] = p53 small molecule agonists, cell-based qHTS assay: qHTS cell viability counter screen (AID 1963581); further: nearly all actives have a fitted effect of over 45% in size; further: potency means the concentration at half of the fitted maximal effect
# Outline: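 Cells: HCT-116 with p53 response element-driven beta-lactamase. Treatment: 16 h, 37 C, compounds in DMSO. Read: CellTiter-Glo luminescence after 30 min RT.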
# [9] = p53 small molecule agonists, cell-based qHTS assay (AID 1963582; active means well fitted activation curve with a large enough effect in the signal ratio in the repeat runs, not every such curve was filed as active; the % refers to the signal ratio; further: potency means the concentration at half of the fitted maximal effect)
# Outline: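 Quantitative HTS in p53RE-bla cells: after a 5 h settling period, compounds delivered in DMSO were left on cells for 16 h at 37 C, and reporter induction was measured as fluorescence following 2 h substrate loading.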
# [10] = cAMP Responsive Elements (CRE) small molecule antagonists, cell-based qHTS assay (AID 1963591; active means well fitted inhibition curve with a large enough effect in the signal ratio in the repeat runs, not every such curve was filed as active; the % refers to the signal ratio)
# Outline: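 Antagonist mode: test compounds are co-incubated with the adenylyl cyclase activator NKH477 (0.25 uM final) on CRE-bla HEK293T cells for 3 h at 37 °C, followed by LiveBLAzer substrate loading.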
# [11] = biological target: D(2) dopamine receptor (Homo sapiens) (UniProt P14416); experiment: Dopamine D2 receptor (DRD2) small molecule agonists, cell-based qHTS assay (AID 1963594); further: nearly all actives have a fitted effect of over 35% in size; further: potency means the concentration at half of the fitted maximal effect
# Chain of D(2) dopamine receptor (Homo sapiens) (P14416 whole entry, looked up): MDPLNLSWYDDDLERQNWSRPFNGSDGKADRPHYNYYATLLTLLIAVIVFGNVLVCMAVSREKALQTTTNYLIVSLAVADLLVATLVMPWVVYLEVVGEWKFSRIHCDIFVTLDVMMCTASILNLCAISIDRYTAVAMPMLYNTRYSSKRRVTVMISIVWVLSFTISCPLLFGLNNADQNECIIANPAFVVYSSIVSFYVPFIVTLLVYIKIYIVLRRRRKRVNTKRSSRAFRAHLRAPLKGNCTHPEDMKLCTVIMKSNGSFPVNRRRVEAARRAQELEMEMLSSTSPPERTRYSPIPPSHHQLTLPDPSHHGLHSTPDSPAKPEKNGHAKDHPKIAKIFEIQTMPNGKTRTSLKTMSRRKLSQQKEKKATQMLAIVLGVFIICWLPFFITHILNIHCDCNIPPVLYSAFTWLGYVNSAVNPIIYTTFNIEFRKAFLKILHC
# Outline: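 HEK293 cells stably expressing DRD2 were cultured 24 h at 37 C, then given Ro20-1724 (0.1 mM final) and compounds for 10 min at room temperature. NKH477 (200nM) was then added for 30 min. cAMP was read by HTRF.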
# [12] = biological target: D(2) dopamine receptor (Homo sapiens) (UniProt P14416); experiment: Dopamine D2 receptor (DRD2) small molecule antagonists, cell-based qHTS assay (AID 1963595; active means well fitted inhibition curve with a large enough effect in the signal ratio in the repeat runs, with a control signal flat; the % refers to the signal ratio; further: potency means the concentration at half of the fitted maximal effect)
# Outline: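 HEK293 cells stably expressing DRD2 were preincubated with 0.1 mM Ro20-1724, then with compound for 10 min at room temperature. Cells were stimulated with 200 nM NKH477 plus 12 nM quinpirole for 30 min, and cAMP was read by HTRF.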
# [13] = p53 small molecule agonists, cell-based qHTS assay with human liver microsomes: qHTS cell viability counter screen (AID 1963579); further: nearly all actives have a fitted effect of over 45% in size; further: potency means the concentration at half of the fitted maximal effect
# Outline: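 In this multiplexed counter screen, the reporter plates were subsequently treated with CellTiter-Glo so that cell viability, reflected by luminescence, could be recorded for p53RE-bla cells dosed 16 h with compounds under microsomal activation (HLM and NADPH).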
# [14] = biological target: 5-hydroxytryptamine receptor 2A (Homo sapiens) (UniProt P28223); experiment: 5-hydroxytryptamine receptor 2A (HTR2A) small molecule antagonists, cell-based qHTS assay (AID 1963586); further: nearly all actives have a fitted effect of over 45% in size; further: potency means the concentration at half of the fitted maximal effect
# Chain of 5-hydroxytryptamine receptor 2A (Homo sapiens) (P28223 whole entry, looked up): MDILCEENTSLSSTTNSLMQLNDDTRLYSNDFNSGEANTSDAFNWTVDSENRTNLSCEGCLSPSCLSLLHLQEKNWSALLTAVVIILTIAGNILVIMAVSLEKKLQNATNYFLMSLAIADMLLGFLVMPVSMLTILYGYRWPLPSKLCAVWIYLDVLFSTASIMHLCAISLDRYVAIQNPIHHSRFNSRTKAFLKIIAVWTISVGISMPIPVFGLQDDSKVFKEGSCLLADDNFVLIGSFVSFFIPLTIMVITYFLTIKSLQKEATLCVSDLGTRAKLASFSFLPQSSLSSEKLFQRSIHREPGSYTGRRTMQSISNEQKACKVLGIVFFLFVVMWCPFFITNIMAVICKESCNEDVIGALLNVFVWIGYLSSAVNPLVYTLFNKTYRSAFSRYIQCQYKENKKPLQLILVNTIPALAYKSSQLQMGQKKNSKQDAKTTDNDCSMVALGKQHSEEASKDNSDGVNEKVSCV
# Outline: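 Antagonist-mode intracellular calcium assay: DOI (4 nM) added after 5 min compound pre-incubation at room temperature to dye-loaded HTR2A-CHO cells. Fluorescence followed for 3 min, sampled every second.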
# [15] = biological target: 5-hydroxytryptamine receptor 2A (Homo sapiens) (UniProt P28223); experiment: 5-hydroxytryptamine receptor 2A (HTR2A) small molecule agonists, cell-based qHTS assay (AID 1963587); further: nearly all actives have a fitted effect of over 30% in size; further: potency means the concentration at half of the fitted maximal effect
# Outline: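 HTR2A-CHO cells, plated 18 h at 37 C/5% CO2, dye-loaded 1 h at 37 C; compounds in DMSO added by pin tool (agonist mode). Intracellular calcium flux read as kinetic fluorescence on FDSS over 2 min at 1 s intervals.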
# [16] = biological target: Muscarinic acetylcholine receptor M1 (Homo sapiens) (UniProt P11229); experiment: Cholinergic receptor muscarinic 1 (CHRM1) small molecule antagonists, cell-based qHTS assay (AID 1963588); further: nearly all actives have a fitted effect of over 40% in size; further: potency means the concentration at half of the fitted maximal effect
# Chain of Muscarinic acetylcholine receptor M1 (Homo sapiens) (P11229 whole entry, looked up): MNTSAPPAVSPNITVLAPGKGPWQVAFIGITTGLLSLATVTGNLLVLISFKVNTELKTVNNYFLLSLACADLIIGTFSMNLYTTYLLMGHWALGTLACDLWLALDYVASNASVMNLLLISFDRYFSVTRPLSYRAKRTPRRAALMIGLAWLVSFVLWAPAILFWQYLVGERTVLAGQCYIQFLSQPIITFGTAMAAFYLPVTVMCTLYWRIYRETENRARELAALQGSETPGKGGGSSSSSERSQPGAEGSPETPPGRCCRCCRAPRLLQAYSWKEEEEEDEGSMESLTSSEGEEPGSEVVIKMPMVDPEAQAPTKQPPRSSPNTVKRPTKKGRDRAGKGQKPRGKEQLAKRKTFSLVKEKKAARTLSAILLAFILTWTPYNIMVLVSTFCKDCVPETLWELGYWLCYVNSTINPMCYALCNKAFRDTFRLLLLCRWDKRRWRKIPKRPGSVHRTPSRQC
# Outline: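 CHRM1-CHO calcium-flux assay, antagonist mode. Cells were seeded 18 h, dye-loaded 1 h at 37 C and given compound for 5 min at RT, then acetylcholine was added at 50nM. FDSS fluorescence was read 3 min; 15 concentrations, three runs.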
# [17] = biological target: Muscarinic acetylcholine receptor M1 (Homo sapiens) (UniProt P11229); experiment: Cholinergic receptor muscarinic 1 (CHRM1) small molecule agonists, cell-based qHTS assay (AID 1963589); further: nearly all actives have a fitted effect of over 35% in size
# Outline: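 Agonist-mode qHTS in CHO cells stably carrying human muscarinic M1. Intracellular calcium is tracked by fluorescence every second after compound transfer; each compound runs at 15 concentrations in three independent runs.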
# [18] = cAMP Responsive Elements (CRE) small molecule agonists, cell-based qHTS assay (AID 1963590)
# Outline: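 Agonist mode qHTS in CRE-bla HEK 293T cells: compounds dosed from DMSO for 3 h at 37 C/5% CO2, followed by LiveBLAzer B/G FRET substrate for 2 h at room temperature.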
# [19] = biological target: Beta-2 adrenergic receptor (Homo sapiens) (UniProt P07550); experiment: Adrenergic beta2 receptor (ADRB2) small molecule antagonists, cell-based qHTS assay (AID 1963592); further: series mostly up to about 92 µM; nearly all actives have a fitted effect of over 50% in size
# Chain of Beta-2 adrenergic receptor (Homo sapiens) (P07550 whole entry, looked up): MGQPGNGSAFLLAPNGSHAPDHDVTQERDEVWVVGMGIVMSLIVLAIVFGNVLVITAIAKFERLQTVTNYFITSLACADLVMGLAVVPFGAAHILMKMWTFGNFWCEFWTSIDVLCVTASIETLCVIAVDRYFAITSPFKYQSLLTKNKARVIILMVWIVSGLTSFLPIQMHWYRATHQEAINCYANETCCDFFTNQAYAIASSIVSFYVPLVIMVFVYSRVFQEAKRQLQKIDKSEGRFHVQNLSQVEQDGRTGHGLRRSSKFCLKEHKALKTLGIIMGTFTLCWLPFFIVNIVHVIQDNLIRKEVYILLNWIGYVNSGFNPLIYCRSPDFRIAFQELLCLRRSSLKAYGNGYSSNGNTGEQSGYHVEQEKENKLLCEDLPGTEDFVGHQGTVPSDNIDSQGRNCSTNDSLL
# Outline: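 Cells (CHO, stable ADRB2 overexpression) incubated 18-20hr at 37C; compounds added from DMSO; agonist mix (1nM isoproterenol, 100uM IBMX, 25uM Ro-20-1724) added; 0.5hr RT; d2-cAMP and anti-cAMP-cryptate added; 1hr RT; 665/615 nm read.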
smiles,measurement,setting,value
CC(C)(C)NCC(O)c1cc(Cl)c(N)c(Cl)c1 (stereo not drawn),Potency,[1],inactive
same,Potency,[2],inactive
same,Potency,[3],inactive
same,Potency,[4],inactive
same,Potency,[5],inactive
same,Potency,[6],inactive
same,Potency,[7],inactive
same,Potency,[8],inactive
same,Potency,[9],inactive
same,Potency,[10],inactive
same,Potency,[11],inactive
same,Potency,[12],0.0021 µM (active)
[CH3][Hg][Cl],Potency,[1],6.09 µM (active)
same,Potency,[2],2.43 µM (active)
same,Potency,[3],inactive
same,Potency,[4],inactive
same,Potency,[6],inactive
same,Potency,[13],inactive
same,Potency,[7],inactive
same,Potency,[8],inactive
same,Potency,[9],36.3 µM (active)
same,Potency,[14],inactive
same,Potency,[15],38.8 µM (active)
same,Potency,[16],inactive
same,Potency,[17],inactive
same,Potency,[10],inactive
same,Potency,[12],inactive
COP(=S)(OC)Oc1c(Cl)cc(C)cc1Cl,Potency,[1],inactive
same,Potency,[2],inactive
same,Potency,[3],inactive
same,Potency,[4],inactive
same,Potency,[5],9.13 µM (active)
same,Potency,[13],inactive
same,Potency,[7],inactive
same,Potency,[8],inactive
same,Potency,[9],inactive
same,Potency,[15],inactive
same,Potency,[16],inactive
same,Potency,[17],inactive
same,Potency,[18],inactive
same,Potency,[10],inactive
same,Potency,[19],inactive
same,Potency,[12],inactive
CN=CNc1ccc(C)cc1C,Potency,[1],inactive
same,Potency,[2],inactive
same,Potency,[3],inactive
same,Potency,[4],inactive
same,Potency,[5],inactive
same,Potency,[6],inactive
same,Potency,[13],inactive
same,Potency,[7],inactive
same,Potency,[14],inactive
same,Potency,[15],inactive
same,Potency,[16],inactive
same,Potency,[17],inactive
same,Potency,[18],inactive
same,Potency,[10],inactive
same,Potency,[19],inactive
CC(C)(C)NCC(O)c1cc(Cl)c(N)c(C(F)(F)F)c1 (stereo not drawn),Potency,[1],inactive
same,Potency,[2],inactive
same,Potency,[3],inactive
same,Potency,[4],inactive
same,Potency,[5],inactive
same,Potency,[6],inactive
same,Potency,[13],inactive
same,Potency,[9],inactive
same,Potency,[14],inactive
same,Potency,[15],inactive
same,Potency,[16],inactive
same,Potency,[17],inactive
same,Potency,[10],inactive
same,Potency,[11],inactive
same,Potency,[12],0.0084 µM (active)
CC(C)[C@H](C(=O)OC(C#N)c1cccc(Oc2ccccc2)c1)c1ccc(OC(F)F)cc1 (stereo partly drawn),Potency,[1],inactive
same,Potency,[2],inactive
same,Potency,[3],inactive
same,Potency,[4],inactive
same,Potency,[5],inactive
same,Potency,[13],inactive
same,Potency,[7],inactive
same,Potency,[8],inactive
same,Potency,[9],inactive
same,Potency,[16],inactive
same,Potency,[10],inactive
same,Potency,[19],inactive
same,Potency,[11],inactive
same,Potency,[12],inactive
O=C(O)c1cc(I)cc(I)c1I,Potency,[1],inactive
same,Potency,[2],inactive
same,Potency,[3],inactive
same,Potency,[4],inactive
same,Potency,[5],inactive
same,Potency,[6],inactive
same,Potency,[13],inactive
same,Potency,[7],inactive
same,Potency,[14],inactive
same,Potency,[15],inactive
same,Potency,[16],inactive
same,Potency,[17],inactive
same,Potency,[19],inactive
same,Potency,[12],inactive
Nc1ccc([N+](=O)[O-])cc1,Potency,[1],61.1 µM (active)
same,Potency,[2],24.3 µM (active)
same,Potency,[3],inactive
same,Potency,[4],inactive
same,Potency,[5],inactive
same,Potency,[6],inactive
same,Potency,[8],8.39 µM (active)
same,Potency,[16],inactive
same,Potency,[17],inactive
same,Potency,[19],inactive
same,Potency,[12],inactive
CC(=O)O[C@H]1CC[C@@]2(C)C(=CC[C@@H]3[C@@H]2CC[C@]2(C)C(=O)CC[C@@H]32)C1,Potency,[1],inactive
same,Potency,[2],inactive
same,Potency,[3],inactive
same,Potency,[4],inactive
same,Potency,[5],inactive
same,Potency,[6],inactive
same,Potency,[7],inactive
same,Potency,[8],inactive
same,Potency,[9],inactive
same,Potency,[14],inactive
same,Potency,[15],inactive
same,Potency,[16],inactive
same,Potency,[17],inactive
same,Potency,[19],inactive
same,Potency,[11],inactive
same,Potency,[12],inactive
COC12CC[C@@]3(C[C@@H]1C(C)(O)C(C)(C)C)[C@H]1Cc4ccc(O)c5c4[C@@]3(CCN1CC1CC1)[C@H]2O5 (stereo partly drawn),Potency,[1],30.4 µM (active)
same,Potency,[2],inactive
same,Potency,[4],inactive
same,Potency,[5],inactive
same,Potency,[6],inactive
same,Potency,[8],inactive
same,Potency,[16],33.2 µM (active)
same,Potency,[17],inactive
same,Potency,[19],inactive
same,Potency,[11],inactive
COc1c2c(cc3c1OCO3)CCN(C)C2,Potency,[1],inactive
same,Potency,[2],inactive
same,Potency,[3],inactive
same,Potency,[4],inactive
same,Potency,[13],inactive
same,Potency,[7],inactive
same,Potency,[8],inactive
same,Potency,[14],16.3 µM (active)
same,Potency,[15],1.2 µM (active)
same,Potency,[16],inactive
same,Potency,[17],inactive
same,Potency,[18],inactive
same,Potency,[10],inactive
same,Potency,[19],inactive
same,Potency,[11],6.68 µM (active)
same,Potency,[12],inactive
Oc1ccc(C(=C(Cl)Cl)c2ccc(O)cc2)cc1,Potency,[1],68.5 µM (active)
same,Potency,[2],inactive
same,Potency,[3],inactive
same,Potency,[5],inactive
same,Potency,[6],inactive
same,Potency,[13],51.2 µM (active)
same,Potency,[7],inactive
same,Potency,[14],inactive
same,Potency,[17],inactive
same,Potency,[18],inactive
same,Potency,[11],inactive
same,Potency,[12],inactive
[Cl][Sn]([c]1ccccc1)([c]1ccccc1)[c]1ccccc1,Potency,[1],1.03 µM (active)
same,Potency,[2],0.58 µM (active)
same,activation,[3],2.74% [at 15.8 µM]
same,activation,[4],4.28% [at 11.8 µM]
same,activation,[6],-5.37% [at 13.6 µM]
same,Potency,[13],6.14 µM (active)
same,Potency,[7],6.14 µM (active)
same,"activity, negative = inhibition",[14],-29.3% [at 12.7 µM]
same,"activity, negative = inhibition",[16],-4.75% [at 12.6 µM]
same,activation,[17],2.71% [at 15.8 µM]
same,"activity change, negative = inhibition",[19],1.04% [at 19 µM]
same,activation,[11],8.68% [at 19 µM]
same,Potency,[12],7.3 µM (active)
CNC(=O)CSP(=O)(OC)OC,Potency,[1],inactive
same,Potency,[2],inactive
same,Potency,[3],inactive
same,Potency,[4],inactive
same,Potency,[13],inactive
same,Potency,[7],inactive
same,Potency,[15],inactive
same,Potency,[16],inactive
same,Potency,[17],inactive
same,Potency,[18],inactive
same,Potency,[10],inactive
same,Potency,[19],inactive
same,Potency,[11],inactive
same,Potency,[12],inactive
